Most compounds without a hit are left out; they make up all but 32% or so of the library.
CYP2C9 inh: blockers of cytochrome P450 2C9 activity – biochemical, luminescence, ADME assay, primary screen | inhibition, % at 5 µM | hit rate 20% among 96,000 | CYP2C9 Supersomes, luciferin-H conversion | P11712;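 active = blocking of liver enzyme CYP2C9 beyond about 50% at 5 µM, limit read from the data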
PostGolgi ctrl: growth inhibition of yeast control strain, primary screen, counter-screen for post-Golgi transport modulator project; inhibition, % at 10 µM; efflux-deficient yeast background strain, growth absorbance A615, 16 h; AID 738, 2007; hit rate 5% among 98,000
CYP2C9 activ: human CYP2C9 activators, primary screen, biochemical, luminescence; Cytochrome P450 2C9 (Homo sapiens), P11712; recombinant CYP2C9, luciferin-H conversion; active compounds read high; factor 1 = untreated enzyme, 0 = blocked; activation factor at 5 µM; hit rate 1.4% among 96,000; AID 1024, 2008;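 active = activation factor of 2 or more for CYP2C9 at a 5 µM dose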;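 note: 0 = sulfaphenazole-blocked wells and 1 = vehicle-only wells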
CYP2C19 inh: blockers of cytochrome P450 2C19 activity – biochemical, luminescence, ADME assay, primary screen | CYP2C19 Supersomes, luciferin-H EGE luminescence, 30 min | inhibition, % at 5 µM | hit rate 21% among 96,000 | AID 778, 2007;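 active = CYP2C19 inhibition above a set limit at 5 µM in the primary screen, cut at about 50% in these data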;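 note: plate controls were negative control wells for no effect and 2.5 mM tranylcypromine positive control for full effect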
Target sequence (P33261 whole entry, looked up): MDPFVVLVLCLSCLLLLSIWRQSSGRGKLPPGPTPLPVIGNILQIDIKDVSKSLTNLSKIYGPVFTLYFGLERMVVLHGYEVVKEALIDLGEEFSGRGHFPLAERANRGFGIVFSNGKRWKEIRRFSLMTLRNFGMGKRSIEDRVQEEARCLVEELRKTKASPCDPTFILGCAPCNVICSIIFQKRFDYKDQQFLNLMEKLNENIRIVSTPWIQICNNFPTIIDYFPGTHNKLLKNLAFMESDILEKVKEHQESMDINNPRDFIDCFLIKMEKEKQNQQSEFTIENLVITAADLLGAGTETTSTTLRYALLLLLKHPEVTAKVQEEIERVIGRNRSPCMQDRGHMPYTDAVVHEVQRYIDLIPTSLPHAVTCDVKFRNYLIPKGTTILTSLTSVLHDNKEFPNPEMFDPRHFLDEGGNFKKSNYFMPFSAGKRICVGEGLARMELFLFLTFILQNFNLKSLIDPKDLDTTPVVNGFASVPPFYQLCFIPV
CYP2C19 activ: human CYP2C19 activators, primary screen, biochemical, luminescence. recombinant CYP2C19, luciferin-H EGE luminescence; active compounds read high; 0 = fully inhibited enzyme, 1 = untreated enzyme. Cytochrome P450 2C19 (Homo sapiens), P33261. 96,000 tested, under 10 active. activation factor at 5 µM;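 active = activation factor of at least 2 at 5 µM in the primary screen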;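 note: 0 = wells with 2.5 mM tranylcypromine and 1 = vehicle-only wells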
PostGolgi yeast: phenotypic screen on post-Golgi transport, primary screen; post-Golgi transport phenotypic cell assay; inhibition, % at 10 µM; hit rate 0.9% among 98,000; AID 739, 2007;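 note: yeast cells grown in 1536-well plates; yeast grown about 18 h at 30C before absorbance read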
Active calls of the source: *. Cut-off read from the data, not from the text of the source, unless noted: active = inhibition above about 30%; inactive = the rest.

What do the screens show for `Clc1ccccc1OCc1nc(-c2ccc(Br)o2)no1`?
CYP2C9 inh: 57.8*; PostGolgi ctrl: 19.7; CYP2C9 activ: 0.4; CYP2C19 inh: 93.8*; CYP2C19 activ: 0.1; PostGolgi yeast: -18.3

How did CCn1c(NC(=O)Nc2ccccc2OC)nc2ccccc21 do in these assays?
CYP2C9 inh: 0.5; PostGolgi ctrl: 19.3; CYP2C9 activ: 1; CYP2C19 inh: 12.9; CYP2C19 activ: 0.9; PostGolgi yeast: 7.3

How did Cc1nnc(NC(=O)CSc2nnc3scc(-c4ccc(C)c(C)c4)n23)s1 do in these assays?
CYP2C9 inh: 33.1; PostGolgi ctrl: -2.5; CYP2C9 activ: 0.7; CYP2C19 inh: 8.9; CYP2C19 activ: 0.9; PostGolgi yeast: 16.4

How did O=C(CSc1ncn[nH]1)Nc1nc(-c2ccccc2)ns1 do in these assays?
CYP2C9 inh: 79.0*; PostGolgi ctrl: -5.9; CYP2C9 activ: 0.2; CYP2C19 inh: 78.2*; CYP2C19 activ: 0.2; PostGolgi yeast: 0.5

How did COc1cccc(-n2c(SCC(=O)NCc3ccco3)nnc2-c2c[nH]c3ccccc23)c1 do in these assays?
CYP2C9 inh: 59.0*; PostGolgi ctrl: 1.6; CYP2C9 activ: 0.4; CYP2C19 inh: 65.9*; CYP2C19 activ: 0.3; PostGolgi yeast: 2.6

Results for COC(=O)c1ccc(NC2CC(=O)N(c3ccccc3C)C2=O)cc1 (centres undefined) ?
CYP2C9 inh: 20.4; PostGolgi ctrl: -1.3; CYP2C9 activ: 0.8; CYP2C19 inh: 60.1*; CYP2C19 activ: 0.4; PostGolgi yeast: -4.2

What do the screens show for `Nc1cc(-c2ccc(Cl)cc2)nn1S(=O)(=O)c1cccc2nsnc12`?
CYP2C9 inh: 86.0*; PostGolgi ctrl: 65.7*; CYP2C9 activ: 0.1; CYP2C19 inh: 93.6*; CYP2C19 activ: 0.1; PostGolgi yeast: 58.0*

What do the screens show for `Cc1c(Br)ccc(NC(=O)CCN2C(=O)C3C4CCC(C4)C3C2=O)c1C` (centres undefined)?
CYP2C9 inh: -73.9; PostGolgi ctrl: 25.0; CYP2C9 activ: 1.7; CYP2C19 inh: 24.8; CYP2C19 activ: 0.8; PostGolgi yeast: 1.0

How did CCc1ccc(-n2c(O)cnc2Nc2nc(C)cc(C)n2)cc1 do in these assays?
CYP2C9 inh: 17.0; PostGolgi ctrl: -1.4; CYP2C9 activ: 0.8; CYP2C19 inh: 8.3; CYP2C19 activ: 0.9; PostGolgi yeast: -5.2

How did Cc1ccc(/C=C/c2ccc(=O)n(Cc3ccc(Cl)cc3Cl)n2)cc1 do in these assays?
CYP2C9 inh: 48.0; PostGolgi ctrl: 0.0; CYP2C9 activ: 0.5; CYP2C19 inh: 22.5; CYP2C19 activ: 0.8; PostGolgi yeast: -0.3

How did COC(=O)C(NC(=O)c1ccco1)(Nc1ccc(Br)cn1)C(F)(F)F (centres undefined) do in these assays?
CYP2C9 inh: 15.8; PostGolgi ctrl: 11.1; CYP2C9 activ: 0.8; CYP2C19 inh: 93.6*; CYP2C19 activ: 0.1; PostGolgi yeast: -8.2

Results for O=C(Nc1nnc(SCc2ccccc2)s1)c1cc2c(s1)CCCC2 ?
CYP2C9 inh: 37.7; PostGolgi ctrl: 4.5; CYP2C9 activ: 0.6; CYP2C19 inh: 22.2; CYP2C19 activ: 0.8; PostGolgi yeast: 6.6

Results for CCN(CC)S(=O)(=O)N1CCC(C(=O)NCC2COc3ccccc3O2)CC1 (centres undefined) ?
PostGolgi ctrl: -7.3; PostGolgi yeast: 2.3

What do the screens show for `Cc1cc(Cl)ccc1OCC(=O)Nc1ccccc1N1CCOCC1`?
CYP2C9 inh: 94.5*; PostGolgi ctrl: 23.5; CYP2C9 activ: 0.1; CYP2C19 inh: 91.2*; CYP2C19 activ: 0.1; PostGolgi yeast: -4.6

How did CC(C)(C)C1CCc2onc(C(=O)N3CCOCC3)c2C1 (centres undefined) do in these assays?
CYP2C9 inh: -22.1; PostGolgi ctrl: 4.7; CYP2C9 activ: 1.2; CYP2C19 inh: 15.7; CYP2C19 activ: 0.8; PostGolgi yeast: 3.2

What do the screens show for `O=C(O)C1CCCN(S(=O)(=O)c2ccc(Cl)s2)C1` (centres undefined)?
CYP2C9 inh: 10.1; PostGolgi ctrl: 3.8; CYP2C9 activ: 0.9; CYP2C19 inh: 0.9; CYP2C19 activ: 1; PostGolgi yeast: -1.3

What do the screens show for `COc1ccc(-c2nnc(-c3cc4c(ccc5ccccc54)oc3=O)o2)cc1`?
CYP2C9 inh: 55.9*; PostGolgi ctrl: 9.9; CYP2C9 activ: 0.4; CYP2C19 inh: 67.9*; CYP2C19 activ: 0.3; PostGolgi yeast: 14.4

How did CC(C)(C)NC(=O)C(c1cccs1)N(CC1CCCO1)C(=O)Cn1nnc(-c2cccs2)n1 (centres undefined) do in these assays?
CYP2C9 inh: -2.7; PostGolgi ctrl: 10.8; CYP2C9 activ: 1; CYP2C19 inh: 2.1; CYP2C19 activ: 1; PostGolgi yeast: -2.0

Results for Cc1cc(C(=O)Nc2cccc(O)c2)co1 ?
CYP2C9 inh: 14.3; PostGolgi ctrl: 7.8; CYP2C9 activ: 0.9; CYP2C19 inh: 16.2; CYP2C19 activ: 0.8; PostGolgi yeast: -8.8

What do the screens show for `CCc1cccc(CC)c1-n1c(SCn2nnc3ccccc3c2=O)nnc1-c1cccnc1`?
CYP2C9 inh: 93.3*; PostGolgi ctrl: 8.3; CYP2C9 activ: 0.1; CYP2C19 inh: 96.2*; CYP2C19 activ: 0; PostGolgi yeast: -1.4

Results for O=C1CC(C(=O)N(c2ccc(F)cc2)C(C(=O)NC2CCCC2)c2ccccn2)CS1 (centres undefined) ?
CYP2C9 inh: -12.3; PostGolgi ctrl: 0.8; CYP2C9 activ: 1.1; CYP2C19 inh: -12.0; CYP2C19 activ: 1.1; PostGolgi yeast: -12.4

Results for CCc1nnc(NC(=O)CN2CCN(c3nc(-c4ccccc4)cs3)CC2)s1 ?
CYP2C9 inh: 64.1*; PostGolgi ctrl: 42.0*; CYP2C9 activ: 0.4; CYP2C19 inh: 48.9; CYP2C19 activ: 0.5; PostGolgi yeast: 10.7

What do the screens show for `CCSc1nnc(Cc2cc(=O)[nH]c(=O)[nH]2)n1-c1cc(C)ccc1C`?
CYP2C9 inh: -9.0; PostGolgi ctrl: 30.1*; CYP2C9 activ: 1.1; CYP2C19 inh: -14.7; CYP2C19 activ: 1.1; PostGolgi yeast: -6.4

What do the screens show for `FC(F)Sc1ccc(NC(=S)NC2CCCCC2)cc1`?
CYP2C9 inh: -143.1; PostGolgi ctrl: 8.0; CYP2C9 activ: 2.4*; CYP2C19 inh: 75.3*; CYP2C19 activ: 0.2; PostGolgi yeast: -5.1

What do the screens show for `COCCNC(=O)CCCCCn1c(=S)[nH]c2ccccc2c1=O`?
CYP2C9 inh: -14.5; PostGolgi ctrl: -1.0; CYP2C9 activ: 1.1; CYP2C19 inh: 1.0; CYP2C19 activ: 1; PostGolgi yeast: -8.7

What do the screens show for `Cc1ccc(OCCCOc2cccc3cccnc23)cc1C`?
CYP2C9 inh: -183.2; PostGolgi ctrl: 28.8; CYP2C9 activ: 2.8*; CYP2C19 inh: 72.5*; CYP2C19 activ: 0.3; PostGolgi yeast: 4.9

What do the screens show for `Cc1ccc(-c2noc(CCCC(=O)Nc3cccnc3)n2)cc1`?
CYP2C9 inh: 34.3; PostGolgi ctrl: 4.2; CYP2C9 activ: 0.7; CYP2C19 inh: -2.3; CYP2C19 activ: 1; PostGolgi yeast: 10.1

What do the screens show for `CCOc1ccc(NC(=O)CSc2nnc(-c3ccccn3)n2C)cc1`?
CYP2C9 inh: 7.8; PostGolgi ctrl: 1.5; CYP2C9 activ: 0.9; CYP2C19 inh: -9.5; CYP2C19 activ: 1.1; PostGolgi yeast: -2.3

Compound activity from PubChem.
